tim10-1 inh: growth inhibitors of tim10-1 mutant yeast; AID 463190; inhibition, % at 20 µM; S. cerevisiae tim10-1 ts strain growth, BacTiter-Glo, 24 h; hit rate 2.2% among 330,000;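 active = inhibition of at least 40%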;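 note: mutant grown at 25 °C; 0% = DMSO wells with yeast and 100% = wells holding no yeast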
tim23-1 inh: tim23-1 yeast growth inhibition | hit rate 1.3% among 330,000 | inhibition, % at 20 µM | S. cerevisiae tim23-1 growth, BacTiter-Glo luminescence, 24 h;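 active = growth inhibition of the mutant yeast at or above 50%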;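 note: temperature-sensitive mutant grown at 25 °C; plate controls were DMSO-treated mutant yeast for no effect and medium wells lacking yeast for full effect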
PfHsp90 yeast 2: reduces growth (ATP signal) of yeast expressing P. falciparum Hsp90; S. cerevisiae expressing PfHsp90, BacTiter-Glo ATP, 48 h; yeast lacking PDR1 and PDR3 efflux regulators; inhibition, % at 9.4 µM; hit rate 0.32% among 310,000; AID 504621;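 active = every replicate shows inhibition above about 80%, whatever the replicate mean, limit read from the data; inconclusive = mean inhibition reaches the set limit but some replicate falls short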;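 note: 0% = DMSO neutral controls and 100% = 20 µM radicicol positive controls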
TIM10 inh: TIM10 yeast growth inhibition; hit rate 1.4% among 330,000; inhibition, % at 10 µM; S. cerevisiae TIM10 strain growth, BacTiter-Glo luminescence, 24 h; AID 463195;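 active = inhibition of 40% or more at the single tested concentration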;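 note: wild-type TIM10 isogenic control strain grown at permissive 25 °C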
EBI2 antag: blocks human EBI2 receptor beta-arrestin signaling. P32249. EBI2 beta-arrestin recruitment, luminescence, 7a,25-OHC stimulated. inhibition, % at 5 µM. hit rate 0.81% among 360,000; in the data active = inhibition above about 38%;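 note: enzyme fragment complementation signal reports receptor beta-arrestin coupling in cells; 0% = agonist plus DMSO wells and 100% = wells without agonist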
Target sequence (P32249 whole entry, looked up, the tested form may be a part): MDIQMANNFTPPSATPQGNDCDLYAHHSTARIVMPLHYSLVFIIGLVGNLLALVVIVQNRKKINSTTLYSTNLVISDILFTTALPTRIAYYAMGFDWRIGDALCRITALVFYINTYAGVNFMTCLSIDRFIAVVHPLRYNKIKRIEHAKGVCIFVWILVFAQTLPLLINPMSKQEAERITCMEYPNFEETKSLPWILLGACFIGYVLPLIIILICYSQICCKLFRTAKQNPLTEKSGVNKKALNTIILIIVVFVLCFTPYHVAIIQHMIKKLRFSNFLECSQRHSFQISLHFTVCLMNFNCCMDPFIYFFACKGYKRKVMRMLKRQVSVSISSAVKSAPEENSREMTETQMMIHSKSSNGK
SKKanGAS inh: blocks kanamycin growth of S. pyogenes SKKanGAS strain; BacTiter-Glo, 6 h; inhibition, % at 7.5 µM; hit rate 1.3% among 300,000; AID 1662;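 active = mean replicate score, as percent of positive control median, at least 50; inconclusive = mean below 50 but one replicate at or above 50; inactive = mean and every replicate below 50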;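 note: strain carries kanamycin resistance gene driven by streptokinase promoter and grows in 40 µg/ml kanamycin; loss of luminescence reflects streptokinase promoter inhibition or plain growth inhibition; 0% = median of DMSO wells and 100% = positive control at its reference dose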
tim10-1 confirm: confirmation of tim10-1 mutant yeast growth inhibitors; S. cerevisiae tim10-1 ts strain growth, BacTiter-Glo, 24 h; inhibition, % at 20 µM; shares compounds with tim10-1 inh; hit rate 56% among 7,400;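 active = inhibition of yeast growth at or above a set limit in either of two repeat tests at 20 µM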;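 note: tim10-1 mutant grown at permissive 25 °C to find synthetic lethal compounds; 0% = DMSO yeast wells and 100% = medium wells without yeast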
* hit, by the source's call; u = inconclusive; x = no result shown. In the library only some 4.7% were active in any assay of this set; here they are far more common.

SMILES	tim10-1 inh	tim23-1 inh	PfHsp90 yeast 2	TIM10 inh	EBI2 antag	SKKanGAS inh	tim10-1 confirm
Cc1c(C)n(CCCN(C)C)c2ncnc(NC3CCCCC3)c12	14.2	4.0	-9.2	-13.2	-4.1	0.4	x
COc1ccc(NC(=O)Nc2cc3oc4ccccc4c3cc2OC)cc1	19.9	3.7	16.8	20.3	6.7	7.2	x
Cc1cccc(-c2cc(C(=O)Nc3cccnc3)c3ccccc3n2)c1	40.3*	43.0	0.2	23.7	-12.0	1.3	18.6
Cn1ncc2c(Nc3ccc(Br)cc3)nc(Nc3ccc(Br)cc3)nc21	56.8*	40.7	-20.9	33.3	12.6	106.0*	28.4*
C/C(=N\N1CCN(C2c3ccccc3-c3ccccc32)CC1)c1ccco1	40.9*	18.6	2.6	1.9	-8.3	4.0	14.6
COc1cccc(CNC(=O)CCSCc2ccccc2F)c1	11.5	24.2	7.3	-9.3	0.3	-3.1	x
S=c1[nH]c(-c2ccc(Cl)cc2)cs1	47.7*	32.8	-9.6	11.9	0.7	2.4	17.2
O=[N+]([O-])c1cccc(N/N=C/c2cc([N+](=O)[O-])ccc2O)c1	-19.0	-12.0	-3.6	-18.2	14.9	-3.8	x
CCC(C)C(CO)NCCCn1ccc(NC(=O)OCc2ccccc2)nc1=O (centres undefined)	x	x	x	x	-9.1	x	x
COc1ccc(NC(=O)N2CCC(n3cnc4ccccc43)CC2)cc1	-8.0	-6.3	-23.3	6.8	37.6	1.7	x
COc1ccc(CNC(=O)CN2C(=O)COc3ccc(S(=O)(=O)N4CCCC4)cc32)cc1	8.9	5.8	16.2	-10.1	8.5	0.9	x
CCOC(=O)c1cnc(Nc2nc3ccccc3o2)nc1CSc1nnc(C)s1	49.5*	11.3	-19.4	10.1	10.6	15.9	16.0
CCC(C)c1ccc(NC(=O)Nc2cccnc2)cc1 (centres undefined)	43.3*	36.0	-9.3	26.0	2.2	-19.1	33.5*
CCOC(=O)c1sc(=S)n(Cc2ccccc2)c1N	41.7*	21.9	0.3	15.9	1.2	-7.0	40.0*
COc1cc(/C=C/C(=O)c2cccc([N+](=O)[O-])c2)cc(OC)c1OC	53.5*	47.6	21.3	12.9	18.4	-12.8	41.2*
CNc1nc(-c2ccccc2)c2sccc2n1	x	x	x	x	0.9	x	x
COc1ccc(C(C)NS(=O)(=O)Cc2ccccc2)cc1 (centres undefined)	-10.1	-12.9	4.7	12.6	3.5	-3.5	x
N/C(=N\OC(=O)COc1ccccc1)c1ccc(Cl)cc1	14.2	16.1	-15.2	18.1	-7.4	-4.5	x
CN(C)S(=O)(=O)c1cccc(NC(=S)NN=C(Cc2ccccc2)Cc2ccccc2)c1	43.6*	41.0	-45.3	21.9	5.9	8.1	22.0
Cc1ccc2ccccc2[n+]1CCCS(=O)(=O)[O-]	1.0	7.3	11.7	-10.4	-1.2	-1.1	x
COc1ccc(C(=O)Nc2ccc(Cl)cc2C(=O)NCc2ccco2)cc1OC	42.7*	29.9	-19.5	16.4	10.0	16.1	15.2
Fc1ccc(-n2nnnc2-c2cnc(-c3cccs3)nc2C(F)(F)F)cc1	40.5*	13.1	x	32.7	-25.0	7.0	19.0
O=C(NC1CCCC1)C1c2ccccc2OCC(=O)N1C1CC1 (centres undefined)	x	x	x	x	-1.7	x	x
Cc1nn(C(=O)c2ccc3c(c2)OCO3)c(N)c1-c1ccccc1	40.7*	40.3	9.8	18.5	3.4	-4.7	10.2
Cc1ccc(NC(=O)c2ccccc2NC(=O)Cc2ccccc2)cc1	43.5*	32.1	-7.3	29.9	-16.9	-6.9	20.9
C#CCOCCOCCOCCNc1nc(N2CCN(C(=O)CCCCCCCCCCNC(=O)[C@H](CCCCN)n3cc(C[C@@H](C)CC)nn3)CC2)nc(N2CCN(C(=O)CCCCCCCCCCNC(=O)[C@H](CCCCN)n3cc(C[C@@H](C)CC)nn3)CC2)n1	x	x	47.0	x	-17.0	u	x

Assay outcomes from PubChem.
